From article PMC4081100, “A DNA-binding-site landscape and regulatory network analysis for NAC transcription factors in Arabidopsis thaliana” come the findings set out here.

Holding throughout (assay): universal protein binding microarray (PBM); transcription factors of Arabidopsis thaliana; high values mean tight binding
Test [1] addresses T1, GST-ANAC092(1-176) (Arabidopsis thaliana, UniProt Q9FKA0 1-176).
T1 sequence: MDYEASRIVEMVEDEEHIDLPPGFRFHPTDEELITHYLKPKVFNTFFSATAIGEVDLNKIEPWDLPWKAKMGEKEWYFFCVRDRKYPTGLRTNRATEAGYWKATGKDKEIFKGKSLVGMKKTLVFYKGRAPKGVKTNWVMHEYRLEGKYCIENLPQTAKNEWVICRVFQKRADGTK
Particulars: protein: recombinant; tags: GST; chain copies: 2; dsDNA, one strand shown. Put shortly:
(§1)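 For zinc-finger proteins, zinc acetate was added while GST-tagged NAC-domain, full-length or DNA-binding-domain proteins were induced in cells. Purification used glutathione–Sepharose 4B, and quantification used A280 or anti-GST western blot. Custom all-10-mer Agilent 4 × 180K arrays, made double-stranded by primer extension, each received a protein at 200 to 500 nM final in duplicate. Scoring covered gapped and ungapped 8-mers, with binding given as the normalised enrichment score (E-score).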

In test [2] the target is T2, GST-ANAC055(1-171) (Arabidopsis thaliana, UniProt Q9LDY8 1-171).
T2 sequence: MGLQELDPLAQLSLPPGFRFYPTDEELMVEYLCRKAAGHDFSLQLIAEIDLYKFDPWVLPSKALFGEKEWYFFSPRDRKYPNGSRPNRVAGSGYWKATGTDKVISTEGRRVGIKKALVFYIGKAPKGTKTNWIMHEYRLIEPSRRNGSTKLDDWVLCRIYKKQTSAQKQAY
Particulars: protein: recombinant; tags: GST; chain copies: 2; dsDNA, one strand shown. Put shortly:
as §1

The target of test [3] is T3, GST-ATAF1 NAC domain (Arabidopsis thaliana, UniProt Q39013 7-158).
T3 sequence: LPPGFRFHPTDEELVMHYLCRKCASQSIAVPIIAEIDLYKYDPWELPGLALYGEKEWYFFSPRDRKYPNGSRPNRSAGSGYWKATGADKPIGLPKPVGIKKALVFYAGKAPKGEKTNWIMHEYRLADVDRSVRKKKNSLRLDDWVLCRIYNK
Particulars: protein: recombinant; tags: GST; chain copies: 2; dsDNA, one strand shown. The gist of the method:
as §1

The target in test [4] is T4, GST-ANAC092(1-285) full length (Arabidopsis thaliana, UniProt Q9FKA0 1-285).
T4 sequence: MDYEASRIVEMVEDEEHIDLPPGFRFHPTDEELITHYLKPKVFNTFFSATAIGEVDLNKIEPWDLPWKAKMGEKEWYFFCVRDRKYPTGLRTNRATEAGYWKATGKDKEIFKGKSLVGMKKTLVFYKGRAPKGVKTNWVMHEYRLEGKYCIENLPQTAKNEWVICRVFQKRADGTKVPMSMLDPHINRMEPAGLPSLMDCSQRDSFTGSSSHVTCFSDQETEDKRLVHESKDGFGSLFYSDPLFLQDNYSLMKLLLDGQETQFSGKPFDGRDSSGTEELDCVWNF
Particulars: protein: recombinant; tags: GST; chain copies: 2; dsDNA, one strand shown. The gist of the method: as §1

Test [5] has as its target T5, GST-NAP(1-166) (Arabidopsis thaliana, UniProt O49255 1-166).
T5 sequence: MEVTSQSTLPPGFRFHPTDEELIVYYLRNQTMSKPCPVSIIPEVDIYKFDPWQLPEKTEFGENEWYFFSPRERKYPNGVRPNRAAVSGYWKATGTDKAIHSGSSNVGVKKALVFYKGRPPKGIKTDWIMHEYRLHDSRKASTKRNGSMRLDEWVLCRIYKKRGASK
Particulars: protein: recombinant; tags: GST; chain copies: 2; dsDNA, one strand shown. Put shortly:
as §1

For test [6], the target named is T6, GST-NST2(1-184) (Arabidopsis thaliana, UniProt Q9M274 1-184).
T6 sequence: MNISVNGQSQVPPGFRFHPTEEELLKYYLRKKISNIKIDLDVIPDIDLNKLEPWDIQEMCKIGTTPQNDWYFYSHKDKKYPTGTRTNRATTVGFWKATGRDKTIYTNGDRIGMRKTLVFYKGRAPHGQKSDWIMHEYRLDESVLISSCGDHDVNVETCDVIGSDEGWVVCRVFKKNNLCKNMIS
The conditions noted are these: protein: recombinant; tags: GST; chain copies: 2; dsDNA, one strand shown. The gist of the method:
as §1

In test [7] the target is T7, GST-SND1(1-203) (Arabidopsis thaliana, UniProt Q9LPI7 1-203).
T7 sequence: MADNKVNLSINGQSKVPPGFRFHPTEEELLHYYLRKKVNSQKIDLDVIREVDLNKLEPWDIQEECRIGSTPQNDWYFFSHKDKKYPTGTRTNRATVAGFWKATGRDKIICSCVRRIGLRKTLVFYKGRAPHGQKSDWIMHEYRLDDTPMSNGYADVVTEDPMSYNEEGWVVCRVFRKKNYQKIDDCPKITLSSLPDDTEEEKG
Particulars: protein: recombinant; tags: GST; chain copies: 2; dsDNA, one strand shown. Put shortly:
as §1

The target of test [8] is GST-WRKY1(266-371) (Arabidopsis thaliana, UniProt Q9SI37 266-371). The conditions noted are these: protein: recombinant; tags: GST; dsDNA, one strand shown. The gist of the method:
as §1

Test [9] addresses GST-NTL6(1-168) (Arabidopsis thaliana, UniProt Q9SCK6 1-168). Particulars: protein: recombinant; tags: GST; chain copies: 2; dsDNA, one strand shown. Put shortly:
as §1

The target in test [10] is T8, GST-ANAC019 NAC domain (Arabidopsis thaliana, UniProt Q9C932 14-162).
T8 sequence: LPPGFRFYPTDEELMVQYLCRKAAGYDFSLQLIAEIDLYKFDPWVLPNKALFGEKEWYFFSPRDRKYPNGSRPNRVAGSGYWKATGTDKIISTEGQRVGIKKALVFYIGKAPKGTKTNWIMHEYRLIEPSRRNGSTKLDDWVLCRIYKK
The conditions noted are these: protein: recombinant; tags: GST; chain copies: 2; dsDNA, one strand shown. The gist of the method:
as §1

The target of test [11] is T9, GST-NTL8 NAC domain (Arabidopsis thaliana, UniProt Q9XIN7 14-156).
T9 sequence: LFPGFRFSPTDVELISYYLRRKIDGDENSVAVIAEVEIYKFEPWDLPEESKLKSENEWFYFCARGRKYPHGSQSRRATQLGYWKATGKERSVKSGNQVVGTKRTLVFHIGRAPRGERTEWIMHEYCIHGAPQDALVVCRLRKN
Particulars: protein: recombinant; tags: GST; chain copies: 2; dsDNA, one strand shown. Put shortly: as §1

Sequence of GST-NTL6(1-168) (Q9SCK6 1-168): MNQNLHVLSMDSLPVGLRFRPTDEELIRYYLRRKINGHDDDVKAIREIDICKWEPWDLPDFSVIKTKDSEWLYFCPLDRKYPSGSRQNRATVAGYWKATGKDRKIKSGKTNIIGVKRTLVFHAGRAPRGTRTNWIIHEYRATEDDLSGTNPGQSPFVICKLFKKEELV
Sequence of GST-WRKY1(266-371) (Q9SI37 266-371): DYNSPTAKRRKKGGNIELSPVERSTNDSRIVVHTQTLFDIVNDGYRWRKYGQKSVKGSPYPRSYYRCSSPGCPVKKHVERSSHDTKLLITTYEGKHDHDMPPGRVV

GTCAAGAA: the binding signal was determined as 0.0716 E-score in [1]; 0.0615 E-score in [2]; 0.114 E-score in test [3]; 0.124 E-score in [4]; 0.0595 E-score in test [5]; 0.0986 E-score in test [6]. For the same sequence, the values for the binding signal in test [7] and in [8] were 0.052 E-score and 0.436 E-score, respectively.
On to AGCGTTGA, for which the binding signal in [9] turned out to be 0.0737 E-score; in [4], 0.0576 E-score; in [6] it was 0.0637 E-score; in test [7], 0.0527 E-score; in test [8], 0.401 E-score.
With CGTAGTCA, the binding signal in [10] worked out at 0.0805 E-score; in test [3], 0.117 E-score; in [7], 0.161 E-score; in test [8], 0.405 E-score.
Regarding GGGGGAAA, the binding signal in test [1] was found to be 0.117 E-score; in test [9] it was 0.314 E-score; in test [10], 0.12 E-score; in [4], 0.139 E-score; in test [11], 0.472 E-score; in test [7], 0.147 E-score.
Turning to AGGGAAAG, the binding signal in [1] was 0.0861 E-score; in test [9] it was 0.115 E-score; in test [10], 0.129 E-score; in [11], 0.473 E-score; in test [7], 0.114 E-score.
As to CTGACTTC, the binding signal in [10] is 0.0546 E-score; in test [11], 0.113 E-score; in test [7], 0.0589 E-score; in test [8] it was 0.412 E-score.
For the sequence TCAGTCAA, the binding signal is 0.0626 E-score in test [3], 0.0655 E-score in test [11], 0.0688 E-score in test [7] and 0.473 E-score in test [8].
Take GGGGAAAC: the binding signal in test [1] is 0.177 E-score; in test [9] it was 0.17 E-score; in [10], 0.152 E-score; in test [4], 0.217 E-score; in test [5], 0.12 E-score; in test [11], 0.412 E-score. In addition, in test [7], the binding signal amounted to 0.209 E-score.
For the sequence CTTTGACC, the results for the binding signal in test [1], in test [7] and in test [8] were 0.051 E-score, 0.0526 E-score and 0.488 E-score, respectively.
Consider GGGGTCAA, for which the binding signal in test [10] came out at 0.133 E-score; in [4], 0.101 E-score; in test [11], 0.154 E-score; in test [7] it was 0.0652 E-score; in test [8], 0.481 E-score.
In the case of AATTGACT, the binding signal in test [9] came to 0.0713 E-score; in [2], 0.0891 E-score; in [3], 0.141 E-score; in test [4], 0.0602 E-score; in test [6], 0.125 E-score; in [7], 0.0673 E-score. The binding signal in [8] turned out to be 0.46 E-score.
With CTGTTGAC, the binding signal in test [1] came out at 0.105 E-score; in test [10] it was 0.107 E-score; in test [4], 0.0644 E-score; in [7], 0.0669 E-score; in test [8], 0.48 E-score.
With GTCAGTCA, the binding signal was 0.1 E-score in [4], 0.0958 E-score in [7] and 0.426 E-score in test [8].
Consider ACGTTGAC, for which the binding signal in test [4] was found to be 0.144 E-score; in test [5], 0.0955 E-score; in test [7], 0.127 E-score; in test [8] it was 0.489 E-score.
Take TCAAGTCA: the binding signal turned out to be 0.0629 E-score in test [2]; 0.0801 E-score in [3]; 0.196 E-score in test [4]; 0.057 E-score in [6]; 0.171 E-score in [7]; 0.453 E-score in test [8].
AGTCTACG: the binding signal came to 0.0568 E-score in [10], 0.115 E-score in test [7] and 0.401 E-score in test [8].
In the case of GAGTTGAC, the binding signal in [10] came to 0.0811 E-score; in test [6], 0.102 E-score; in test [7], 0.0621 E-score; in test [8], 0.476 E-score.
